# Out of some 85,000 compounds screened, about 5,100 (6%) were called active. The sample as a whole holds a higher share of actives than the screen did. A number with no mark means an inactive call.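 Rule for the calls: active = viability at or below 40%; inactive = viability above 40%.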
# Assay: proliferation blockers of H69AR lung cancer cells, primary screen, cell-based, human, 86K library (AID 598);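 note: multidrug resistant small cell line overexpressing MRP-1 efflux transporter; 100% = mean luminescence of untreated control wells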
# Settings: H69AR lung tumor viability, ATP luminescence, 72 h; at 10 µM; stronger effect = lower value
row,Structure (SMILES),viability
1,CCOC(=O)c1c(N)n(Cc2ccccc2)c2nc3ccccc3nc12,74.2%
2,c1cc2c(cc1CCNC1CCCCCC1)OCO2,73.7%
3,CCC(=NCc1ccco1)c1c(O)n(Cc2ccccc2)c(=O)[nH]c1=O,71.1%
4,COc1ccc(CCn2c(O)c(C=NCCCn3ccnc3)c(=O)[nH]c2=O)cc1OC,87.2%
5,Cc1ccc(Cn2c(C)c3cnn(CC(=O)N4CCC5(CC4)OCCO5)c(=O)c3c2C)cc1,37.9% (active)
6,CCN(N=Nc1nonc1OC)c1nonc1OC,95.7%
7,Cn1c(O)c(C=NCCN2CCNCC2)c(=O)n(C)c1=O,93.2%
8,CCC(=NCCc1ccccc1)c1c(O)n(C2CCCCC2)c(=O)[nH]c1=O,25.3% (active)
9,COc1ccc(-c2nc(CS(=O)CC(=O)N3CCC4(CC3)OCCO4)c(C)o2)cc1 (stereo not given),92.7%
10,O=C(CCCn1c(=O)[nH]c2cc(Cl)ccc2c1=O)N1CCC2(CC1)OCCO2,82.2%
11,CN(C)C(=O)NC(O)C(Cl)(Cl)Cl (stereo not given),103%
12,CCOc1ccc(CN(CCCl)CCCl)cc1C(=O)OC,54.1%
13,COc1ccc(CN2CCN(c3ccccc3F)CC2)c(OC)c1,78.7%
14,CC(=O)c1c(O)n(C2CCCCCC2)c(=O)[nH]c1=O,88.7%
15,CC(=O)c1c(C)n(C(C)C)c2ccc(O)cc12,98.6%
16,COc1cc(Cn2c(N)c(C(=O)NCc3ccco3)c3nc4ccccc4nc32)cc(OC)c1OC,9.48% (active)
17,CCOC(=O)c1c(N)n(CCN2CCOCC2)c2nc3ccccc3nc12,92.9%
18,Cc1ccc(N(C)C(=O)Oc2cccc3ccc(C)nc23)cc1,90%
19,CCCCn1c(O)c(C(CC)=NCc2ccco2)c(=O)[nH]c1=O,76.8%
20,CCCCCn1c(=O)c(C(=O)NCc2ccccn2)c(O)c2ccccc21,20.3% (active)
